The text below walks through data of PubChem BioAssay AID624002 (National Center for Advancing Translational Sciences (NCATS), 2012).

The test concerns the target Isocitrate dehydrogenase [NADP] cytoplasmic (Homo sapiens) (UniProt O75874). The test can be described thus: qHTS for Inhibitors of mutant isocitrate dehydrogenase 1 (IDH1): Confirmation of Cherrypicks. Also: nearly all actives have a fitted effect of over 50% in size. Conditions: IDH1 R132H enzyme, NADPH diaphorase/resazurin fluorescence. The text has this: Malignant glioblastomas (WHO grade IV), including primary and secondary glioblastomas, are among the most lethal with a median survival of one year, and unfortunately they are also the most prevalent type of brain tumors. By and large the standard of care of gliomas remains the use of the oral alkylating agent temozolomide and radiotherapy following surgical tumor resection. There is an urgent unmet medical need for novel therapeutics for gliomas. IDH mutations occur in up to 70% of grade II-IV secondary glioblastomas, and IDH1 R132H is the most prevalent mutation. […] Wild-type IDH1 catalyzes the conversion of isocitrate to -ketoglutarate with the concomitant reduction of NADP+ to NADPH. […] Inhibition of the IDH1 R132H enzymatic reaction leads to an increase in the amount of NADPH relative to a DMSO control and a concomitant increase in the fluorescence of the diaphorase/resazurin enzyme product resorufin at 590 nm. […]
Enzyme buffer was dispensed into black, solid 1536-well plates at 3 microL/well in 20 mM Tris buffer, pH 7.5, containing final concentrations of 10 mM MgCl2, 20 mM NaCl, 0.001% Tween20, 0.05% BSA, 2 mM beta-ME and 5.2 nM IDH1 R132H. […] The inherent compound fluorescence was measured at this point at 590 nm on a ViewLux plate reader (Ex 525, Em 598, bodipy filter). […] The %Activity was determined from the corrected fluorescence values. […]
On the technique in general: qHTS replaces the single test concentration by a dilution series.

The list shows a part of the results. Inconclusive results are not listed. Active and inactive are the calls of the source. Calls follow the shape of the dose curve; as a rule, active = well fitted inhibition curve with a large enough effect; inconclusive = small, poorly fitted or top-dose-only effect; inactive = no such curve, though single readings can be large or run the other way.
Potency is read from the fitted curve at half-maximal effect.

Sequence of Isocitrate dehydrogenase [NADP] cytoplasmic (Homo sapiens) (O75874 whole entry R132H, stated change not applied): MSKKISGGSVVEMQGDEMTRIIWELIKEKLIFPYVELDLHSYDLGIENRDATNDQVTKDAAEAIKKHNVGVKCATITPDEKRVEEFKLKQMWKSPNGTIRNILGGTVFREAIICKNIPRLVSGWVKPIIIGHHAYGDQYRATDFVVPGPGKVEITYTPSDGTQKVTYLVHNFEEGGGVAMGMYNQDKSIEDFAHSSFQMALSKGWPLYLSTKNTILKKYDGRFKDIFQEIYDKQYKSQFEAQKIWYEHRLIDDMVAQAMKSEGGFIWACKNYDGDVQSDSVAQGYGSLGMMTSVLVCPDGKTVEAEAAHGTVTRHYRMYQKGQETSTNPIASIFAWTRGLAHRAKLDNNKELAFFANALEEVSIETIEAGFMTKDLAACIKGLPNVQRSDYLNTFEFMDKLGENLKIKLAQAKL

Regarding `CC(C)(C)c1ccc(S(=O)(=O)Nc2ccc(O)c(Sc3nc4ccccc4s3)c2)cc1`, the Potency is 15.8 µM (active).
